Screens as filed in PubChem.
TPT1 inhibitor: C. albicans TPT1 enzyme inhibition. recombinant caTPT1, FP RNA substrate dephosphorylation. inhibition, % at 5 µM. hit rate 0.81% among 300,000. AID 1962;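 active means inhibition above the mean of all tested compounds plus 3 SD, set per screening campaign, cut at about 24% in these data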;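 further: plate controls were DMSO alone for no effect and ferristatin control at 100 nM for full effect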
HNF4A DNA FP: change in binding of human HNF4 alpha to DNA; P41235; HNF4a-FITC DNA binding, fluorescence polarization, 1 h; activity change, % at 10 µM; hit rate 0.3% among 360,000; in the data active means activity change above about 30%, passing the limit was not always enough
Target sequence (P41235 whole entry, looked up): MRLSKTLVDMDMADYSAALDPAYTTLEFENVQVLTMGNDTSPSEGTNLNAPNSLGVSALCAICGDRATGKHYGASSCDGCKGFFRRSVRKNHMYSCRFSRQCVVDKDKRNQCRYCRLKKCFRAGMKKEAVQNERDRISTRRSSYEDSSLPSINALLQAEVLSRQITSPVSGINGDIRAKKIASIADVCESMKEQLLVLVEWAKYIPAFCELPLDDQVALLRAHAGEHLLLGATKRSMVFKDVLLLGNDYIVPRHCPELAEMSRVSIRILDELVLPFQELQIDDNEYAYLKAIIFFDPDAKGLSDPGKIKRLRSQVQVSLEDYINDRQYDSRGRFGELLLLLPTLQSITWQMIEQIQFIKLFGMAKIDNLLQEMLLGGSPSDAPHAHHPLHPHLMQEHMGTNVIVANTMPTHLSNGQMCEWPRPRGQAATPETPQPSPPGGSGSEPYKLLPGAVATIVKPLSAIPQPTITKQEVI
Myeloid diff 2: promotes myeloid progenitor differentiation | ER-HoxA9 myeloid progenitors, lysozyme-GFP differentiation, flow cytometry | calls only at 10 µM | hit rate 1% among 360,000;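 active means normalized GFP-positive differentiation at or above the plate's own cutoff, the solvent-only control mean plus 3 SD; inconclusive means no clear call, values can overlap the other calls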;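 further: cells exposed to compound for four days before flow analysis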
Rpn11 block: blocks the human proteasome subunit Rpn11 | O00487 | human 26S proteasome, Ub4-pepOG fluorescence polarization; 20S core pre-blocked with epoxomicin | inhibition, % at 20 µM | hit rate 0.59% among 360,000 | AID 588493;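 active means inhibition at 20 µM, scaled to each plate's controls, above about 33%, limit read from the data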
TPT1 inh confirm: TPT1 (C. albicans) inhibition, confirmation. shares compounds with TPT1 inhibitor. recombinant caTPT1, fluorescence polarization, RNase T1 coupled. inhibition, % at 5 µM. hit rate 74% among 2,400. AID 2149;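 active means inhibition above the primary screen limit, the mean inhibition of all tested compounds plus 3 SD, cut at about 25% in these data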
RNase T1 counter: blocks Aspergillus oryzae RNase T1, a TPT1 counter-screen; shares compounds with TPT1 inhibitor; RNase T1 cleavage, fluorescence polarization, 1536-well; inhibition, % at 5 µM; hit rate 83% among 2,400;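 active means inhibition above the solvent-only control well mean plus 3 SD, limit set per screening run, cut at about 23% in these data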;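 further: plate controls were DMSO wells with enzyme for no effect and wells without RNase T1 for full effect; inhibitors block cleavage so intact labeled substrate keeps polarization high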
Target sequence (P00651 whole entry, looked up): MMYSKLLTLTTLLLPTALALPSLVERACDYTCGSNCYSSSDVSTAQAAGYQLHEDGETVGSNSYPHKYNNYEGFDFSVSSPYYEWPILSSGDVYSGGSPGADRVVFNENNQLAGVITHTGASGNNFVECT
* = called active by the depositor; i = inactive; ? = inconclusive; nt = no result given; + = active, no number. An excerpt weighted towards active compounds, which were near 2.1% of everything screened.

SMILES | TPT1 inhibitor | HNF4A DNA FP | Myeloid diff 2 | Rpn11 block | TPT1 inh confirm | RNase T1 counter
CN(C)c1ccc(/C=C2\CCC/C(=C\c3ccccc3)C2=O)cc1 | 103.6* | 106.5 | + | nt | 110.9* | 108.7*
Cc1occc1C(=O)N/N=C/c1ccc(-c2ccccc2)cc1 | -0.1 | 0.5 | i | 3.9 | nt | nt
CC1=NN(c2ccccc2)C(=O)/C1=C\C=C1/N(C)c2ccccc2C1(C)C | 74.3* | 108.7* | i | nt | 74.1* | 84.1*
N#C/C(=C\c1ccc(N2CCOCC2)o1)C(=O)NCC1CCCO1 (configuration not stated) | 161.2* | 163.6 | i | nt | 168.4* | 163.8*
CC1=CN2C(=N)/C(=C/c3ccc([N+](=O)[O-])o3)C(=O)N=C2S1 | 77.2* | 66.3* | ? | nt | 117.5* | 117.7*
C#CCOCCOCCOCCNc1nc(N2CCN(C(=O)CCCCCCCCCCNC(=O)[C@H](CO)n3cc(CCCSC)nn3)CC2)nc(N2CCN(C(=O)CCCCCCCCCCNC(=O)[C@H](CCCCN)n3cc(CCO)nn3)CC2)n1 | nt | 14.2 | i | 5.4 | nt | nt
CCOc1ccc(/C=C(\C(=O)O)c2ccc(S(=O)(=O)N3CCCCC3)s2)cc1OC | nt | 1.3 | i | -3.4 | nt | nt
Cc1cccc(C)c1NC(=O)CN1C(=O)C2CC=CCC2C1=O (configuration not stated) | nt | -3.4 | i | -2.3 | nt | nt
c1ccc(CCOn2ccnc2)cc1 | 1.0 | -0.7 | i | 2.1 | nt | nt
Cc1cccc(NC(=O)NN2CCN(C)CC2)c1C | nt | -1.9 | i | -1.4 | nt | nt
N#C/C(=C/c1ccc(N2CCCCC2)o1)c1cccc(F)c1 | 134.3* | 106.8 | nt | nt | 177.7* | 165.6*
Cc1ccc2nc(Nc3nc(-c4ccccc4)cc(=O)[nH]3)nc(C)c2c1 | -1.2 | 1.9 | i | 5.9 | nt | nt
Cc1sc(NC(=O)c2sc3nc4c(C)cccc4cc3c2N)c(C#N)c1C | 25.4* | 20.8 | + | 32.4 | 29.7* | 43.3*
CC(=O)Nc1ccc(NC(=O)CSc2ncc(C(=O)Nc3ccccc3)c(=O)n2C)cc1 | 0.9 | -2.1 | i | -5.0 | nt | nt
Cc1ccc(C2C3=C(CCCC3=O)OC3=C2C(=O)CCC3)cc1 | 53.5* | 1.3 | i | -1.3 | 7.5 | 9.6
CCOC(=O)N1CCN(C(=O)c2cc(OCC)c(OCC)c(OCC)c2)CC1 | 1.6 | 0.7 | i | -6.0 | nt | nt
CC1(C)CC(=O)C(C=Nc2cc(C(=O)c3ccccc3)ccc2N)=C(O)C1 | 27.5* | 31.1 | + | nt | 7.4 | 11.9
COc1ccccc1CCNC(=O)C(=O)NCC1OCCN1S(=O)(=O)c1ccc([N+](=O)[O-])cc1 (configuration not stated) | -1.3 | -1.3 | i | -4.0 | nt | nt
CCN1/C(=C/c2ccc3cc(C)ccc3[n+]2CC)Sc2ccc3sccc3c21 | 33.4* | 249.0 | + | 147.4* | 63.2* | 66.0*
Cc1ccc(CNC(=O)C2CCCN(c3nc4ccsc4c(=O)s3)C2)cc1 (configuration not stated) | -3.5 | 1.6 | i | -0.8 | nt | nt
COc1cc(/C=C/C(=O)C2C(=O)C=C(C)OC2=O)cc(OC)c1O (configuration not stated) | 36.9* | -4.5 | i | 9.6 | 17.9 | 28.0*
CCCc1ccc(C(O)c2ncc(-c3ccc(OC)cc3)[nH]2)cc1 (configuration not stated) | nt | 5.2 | i | -1.1 | nt | nt
O=C(C[n+]1cc(Br)cc2ccccc21)c1ccccc1 | 39.9* | 25.8 | i | nt | 48.0* | 63.6*
CCn1c2ccccc2c2cc(NC(=O)c3ccc(=O)oc3)ccc21 | 63.3* | 22.7 | i | -13.3 | 34.5* | 37.4*
CCN(CC)CC(=O)Nc1scc2c1c(=O)oc1ccccc12 | -1.1 | 0.9 | i | -6.6 | nt | nt
SMILES | TPT1 inhibitor | HNF4A DNA FP | Myeloid diff 2 | Rpn11 block | TPT1 inh confirm | RNase T1 counter
CCOC(=O)c1c(NC(C)=O)sc2c1CCN(Cc1ccccc1)C2 | 1.4 | 3.5 | i | -4.4 | nt | nt
O=C(Nc1ccccc1)c1cc(C2CCCN(C(=O)c3cccs3)C2)on1 (configuration not stated) | nt | 1.4 | i | -2.1 | nt | nt
Cn1c(C(=O)OC(C(=O)NC2CCCCC2)c2ccncc2)cc2sccc21 (configuration not stated) | -1.9 | -5.0 | i | -0.8 | nt | nt
O=C(Nc1ccc(-c2cc3ccccc3oc2=O)c(Cl)c1)c1cccnc1 | 2.3 | 6.1 | i | 0.6 | nt | nt
O=C(COc1ccc(Cl)cc1)N(Cc1ccccc1)c1ccccn1 | 4.4 | -2.0 | i | -1.9 | nt | nt
C=CCNc1nc(-c2cccs2)c(CC(=O)O)s1 | 5.9 | 9.0 | i | -11.9 | nt | nt
Cc1ccc(C(=O)CSc2nn3c(=O)c(C(C)(C)C)nnc3s2)cc1 | 31.8* | -3.9 | i | 6.3 | 3.3 | 6.1
Cn1c(=O)c(N=O)c(N)n(Cc2ccccc2)c1=S | 0.7 | 2.8 | i | 1.5 | nt | nt
CC1=NN(c2ccccc2)C(=O)/C1=C\C=C1\N(C)c2ccccc2C1(C)C | 61.2* | 70.2* | i | nt | 51.1* | 63.7*
CCn1c(O)c2ccc(C(=O)N=NC(=O)c3ccccc3)cc2c1O | 2.5 | 3.0 | i | -2.7 | nt | nt
Cn1cc(C2=C(c3ccc(Cl)cc3Cl)C(=O)NC2=O)c2ccccc21 | 81.2* | 72.3 | + | nt | 92.3* | 94.7*
Cc1ccc(S(=O)(=O)N(c2nc(N(C)C)nc(N(C)C)n2)n2cnnc2)cc1 | 28.9* | -0.9 | i | -6.4 | 7.2 | 11.6
CN(C)c1ccc(/C=C2\SC(=O)N(CC(O)Cn3c4ccccc4c4ccccc43)C2=O)cc1 (configuration not stated) | 75.9* | 6.2 | i | 5.1 | 51.6* | 71.9*
N#CC1CC(c2ccc([N+](=O)[O-])cc2)=NN1c1ccc([N+](=O)[O-])cc1 (configuration not stated) | 73.0* | 87.0 | + | nt | 91.0* | 97.3*
CCOc1ccc(/C=C/C(=O)c2c(O)cc(C)oc2=O)cc1 | 45.3* | 0.6 | i | 14.7 | 10.6 | 10.3
COc1cc(C(C)=O)ccc1OCC(=O)NCc1ccccc1CN1CCCC1 | nt | 4.5 | i | -3.8 | nt | nt
Cc1cccc(C(=O)Oc2ccccc2/C=N/Nc2ccc([N+](=O)[O-])cc2)c1 | 39.3* | 9.5 | i | 23.2 | 39.0* | 51.5*
CC(=O)Oc1ccc(Cn2c(C)c(C(=O)NCCC#N)sc2=O)cc1 | nt | -0.8 | i | -6.8 | nt | nt
Cc1cccc(N=Cc2[nH]c3ccc(Br)c(Cl)c3c2O)c1 | 112.5* | 54.2 | i | 11.1 | 72.8* | 76.9*
Cc1cc(C)n(CC(C)NCc2cn[nH]c2-c2cccc3ccccc23)n1 (configuration not stated) | 1.8 | 0.5 | i | -2.3 | nt | nt
CCOC(=O)/C=c1\s/c(=C\c2ccccc2C)c(=O)n1CC(=O)NCc1ccc2c(c1)OCO2 | 41.4* | 11.3 | i | 36.5 | 30.1* | 42.6*
Cc1ccc(C)c(N2CCN(S(=O)(=O)c3c(C)noc3/C=C/N(C)C)CC2)c1 | 28.9* | 1.8 | i | 6.4 | 6.6 | 9.4
CN1C(=O)C(N=Nc2ccccc2C(=O)O)N(C)C1=S (configuration not stated) | 40.9* | 14.0 | i | 21.3 | 40.6* | 60.8*
Cn1c(=O)oc2cc(S(=O)(=O)Nc3ccc(F)cc3)ccc21 | -1.8 | -3.1 | i | 1.1 | nt | nt
CCc1ccc(-c2cc(C(=O)Nc3c(C)n(C)n(-c4ccccc4)c3=O)c3ccccc3n2)s1 | 25.3* | 18.9 | nt | 22.7 | 32.7* | 42.8*
COc1ccc(Nc2ccc(S(=O)(=O)N3CCCCC3)cc2[N+](=O)[O-])cc1 | 66.9* | -3.8 | i | -3.1 | 5.9 | 9.2
